Structures are written as SMILES. Results filed as inconclusive are left out. A number with no mark means an inactive call. Calls follow the shape of the dose curve; as a rule, active = well fitted cell-killing curve with a large enough effect; inconclusive = small, poorly fitted or top-dose-only effect, or effect the other way; inactive = flat fitted curve, though single readings scatter.
% is scaled to controls: 0 for no effect and ±100 for the full control effect.

For the assay, the system named is C33A. The assay can be described thus: Primary qHTS to identify gynecologic anti-cancer compounds using libraries of approved drugs and bioactive compounds (AID 1345084). Also: nearly all actives have a fitted effect of over 55% in size. Conditions: Gynecologic cancer cell panel viability, ATPlite luminescence, 48 h; series mostly up to 57.5 µM; activity change, negative = cytotoxicity: at the top concentration. Summed up: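 Five-point cytotoxicity, 48 h drug exposure at 37 C, 5% CO2, on cells seeded 16 h beforehand. ATP content read by ATPlite luminescence.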
On the technique in general: qHTS replaces the single test concentration by a dilution series.
`O=C1C[C@@H](c2ccc(O)cc2)Oc2cc(O)ccc21`: the “activity change, negative = cytotoxicity” value is -2.3%.

In the case of `C[C@H](NCc1ccc(OCc2ccccc2F)cc1)C(N)=O`, the “activity change, negative = cytotoxicity” value was -1.19%.

Turning to `C=C1CCC2C(C)(CO[C@@H]3O[C@H](CO)[C@@H](O)[C@H](O)[C@H]3O)C(O)CCC2(C)C1C(=O)CC1=CCOC1=O` (some centres not stated), the “activity change, negative = cytotoxicity” value is 3.7% [at 25.3 µM].

Turning to `CCOC(=O)c1c(C)nn(-c2cccc([N+](=O)[O-])c2)c1C`, the “activity change, negative = cytotoxicity” value was 19.3%.

Consider `OCCc1ccc(O[C@@H]2O[C@H](CO)[C@@H](O)[C@H](O)[C@H]2O)c(O)c1`, for which the “activity change, negative = cytotoxicity” value was 10.8% [at 38.5 µM].

In the case of `CC(=O)O[C@H]1C[C@@H]2[C@]3(CC[C@]4(C)[C@@H](C5(C)CCC(C(C)(C)O)O5)[C@@H](O)C[C@@]24C)C[C@@]32CC[C@H](O[C@@H]3OC[C@@H](O)[C@H](O)[C@H]3O)C(C)(C)[C@H]12` (some centres not stated), the “activity change, negative = cytotoxicity” value is -0.106% [at 25.3 µM].

Regarding `CC(C)(O)C1CCC2(C)C3C(O)C4C(C13)C42CO` (configuration not stated), the “activity change, negative = cytotoxicity” value is -0.2%.

As to `CCC(CCO[C@@H]1O[C@H](CO[C@H]2OC[C@](O)(CO)[C@H]2O)[C@@H](O)[C@H](O)[C@H]1O)C(C)(C)O` (some centres not stated), the “activity change, negative = cytotoxicity” value is -0.809% [at 25.3 µM].

On to `C=CC1C(O[C@@H]2O[C@H](CO)[C@@H](O)[C@H](O)[C@H]2O)OC=C(C(=O)OC)C1CC(=O)O` (some centres not stated), for which the “activity change, negative = cytotoxicity” value is 17.1% [at 25.3 µM].

On to `CC1=CC(=O)C[C@H]2[C@@H]1CC[C@@H](C)[C@]21CO[C@H](c2ccoc2)C1=O`, for which the “activity change, negative = cytotoxicity” value is -6.4% [at 38.5 µM].

As to `CC1CC(O)CC(C)(C)C1(O)CCO` (configuration not stated), the “activity change, negative = cytotoxicity” value was -0.942%.

Regarding `CCCOc1ccn2c(C(C)=O)cc(-c3ccccc3S(C)(=O)=O)c2c1`, the “activity change, negative = cytotoxicity” value was 5.13%.

In the case of `O=C(COc1ccc(Cl)cc1)NC1CCC(NC(=O)COc2ccc(Cl)cc2)CC1` (configuration not stated), the “activity change, negative = cytotoxicity” value is 13.6%.

As to `CCCCCCc1cccc(NC(=O)[C@H](N)CCP(=O)(O)O)c1`, the activity change, negative = cytotoxicity is 10.1% [at 11.6 µM].

For `NC(=O)c1cccc(-c2cc(O)cc(OC(=O)NC3CCCCC3)c2)c1`, the “activity change, negative = cytotoxicity” value was 3.13% [at 25.3 µM].

In the case of `COC(=O)C1C(CC(C)=O)C=CC(O)C12Oc1cc(C)cc(O)c1C2=O` (configuration not stated), the “activity change, negative = cytotoxicity” value is 3.57% [at 38.5 µM].

Take `Cc1cc(C)cc(NC(=O)Cc2ccc(OC(C)(C)C(=O)O)cc2)c1`: the “activity change, negative = cytotoxicity” value is -1.56%.

`C[C@@H]1CC[C@]2(C)C(C[C@@H](O)[C@H](O)[C@]23CO3)[C@@]1(C)CCc1ccoc1` (some centres not stated): the “activity change, negative = cytotoxicity” value was 2.46% [at 38.5 µM].

On to `CCC(C)/C=C(C)/C=C/C1=CC2=C(Cl)C(=O)C(C)(OC(C)=O)C(=O)C2=CN1C1CCCCN(C(CCC(N)=O)C(=O)O)C1=O` (configuration not stated), for which the “activity change, negative = cytotoxicity” value is -0.889% [at 25.3 µM].

As for `CC1(C)CC[C@]2(C(=O)O)CC[C@]3(C)C(=CCC4[C@@]5(C)CCC(O[C@@H]6OC[C@H](O)[C@H](O)[C@H]6O[C@@H]6O[C@H](CO)[C@@H](O)[C@H](O)[C@H]6O)[C@@](C)(CO)C5CC[C@]43C)[C@@H]2C1` (some centres not stated), the “activity change, negative = cytotoxicity” value is -2.56% [at 25.3 µM].

With `Cc1cccc(-c2[nH]c(CNc3ccccc3F)nc2-c2ccc3ncnn3c2)n1`, the “activity change, negative = cytotoxicity” value was -5.11%.

With `CCc1cc2c(=O)c(-c3nc4ccccc4s3)coc2c(CN2CCCCC2)c1O`, the “activity change, negative = cytotoxicity” value was 12.6% [at 25.3 µM].

The values are drawn from PubChem BioAssay (NCATS).
